Results on 39 compounds are retold here after PubChem BioAssay (NCATS).

Inconclusive results are not listed. Active and inactive are the calls of the source. The call rests on the fitted dose curve; in most records, active means well fitted curve in the direction sought with a large enough effect; inconclusive means small, poorly fitted or top-dose-only effect, or another doubt; inactive means no such curve, though single readings can be large; an effect the other way counts as inactive or inconclusive.

A short description of the first assay: qHTS of pediatric cancer cell lines to identify multiple opportunities for drug repurposing: Primary screen for control Hh wild type fibroblast cells (AID 1347106).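 Further: a drop in luminescence marks cytotoxicity and a rise apparent proliferation; nearly all actives have a fitted effect of over 55% in size.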 The conditions noted are these: Hh wild-type fibroblast viability, CellTiter-Glo luminescence, 48 h; series mostly up to 46 µM. In outline: (§1)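 Cells (500-1,000/well) in growth media were settled 5 h at 37 degrees C, then given compounds for 48 h. Viability was read as CellTiter-Glo luminescence. Primary runs used MIPE at 11 points (0.78 nM-46 µM) and NPC at 8 points (0.59 nM-46 µM); follow-ups used 11 points.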
With `Cc1cc(-n2nc3ccc(Cl)cc3n2)c(O)c(C(C)(C)C)c1`, the result was inactive.
Same read-out and setting: then `CCS(=O)(=O)CCn1c([N+](=O)[O-])cnc1C`, with “inactive”; and `CCCCCCCCCCC(CO)CCCCCCCC` (stereo unspecified), with “inactive”; and `O=C(O)C(S)C(S)C(=O)O` (stereo unspecified), with “inactive”.
For the compound `C=CCNC(N)=S`, the result was inactive.
Turning to `CCN(CC)S(=O)(=O)c1ccc(C(=O)O)cc1`, the compound was called inactive.
The same measure, in the same setting: for `Cc1cc(O)cc(C)c1Cl` the value was “inactive”; for `CC(C)(C)C(=O)OCOC(=O)[C@@H]1N2C(=O)[C@@H](NC(=O)[C@H](N)c3ccccc3)[C@H]2SC1(C)C`, “inactive”.
On to `O=C(NCN1CCOCC1)c1cnccn1`, for which the outcome was inactive.
Still for that read-out and setting: then `O=C(NCCCN1CCOCC1)c1ccc(Cl)cc1`, with “inactive”.
In the case of `NC(=O)CCCCC1CCSS1` (stereo unspecified), the call was inactive.
The same measure, in the same setting: for `C[C@@H](N)C(=O)O` the value was “inactive”.
The same measure, in the same setting: then `CC1CC(OC(=O)c2ccccc2O)CC(C)(C)C1` (stereo unspecified), with “inactive”.
On the same count and under the same terms, then `NS(=O)(=O)c1cc(-c2nn[nH]n2)c(NCc2cccs2)cc1Cl`, with “inactive”; and `CCCNC(C)C(=O)Nc1c(C)csc1C(=O)OC` (stereo unspecified), with “inactive”.
`Cc1c(N(C)C)c(=O)n(-c2ccccc2)n1C`: the compound was classed as inactive.
For `CN(C/C=C/C#CC(C)(C)C)Cc1cccc2ccccc12`, the outcome was inactive.
Same read-out and setting: then `CC(=O)[C@@]1(O)CC[C@H]2[C@@H]3C[C@H](C)C4=CC(=O)C=C[C@]4(C)[C@@]3(F)[C@@H](O)C[C@@]21C`, with “inactive”.
Regarding `NC(=O)NS(=O)(=O)c1ccc(N)cc1`, the compound was called inactive.
Turning to `CC[N+](CC)(CC(=O)Nc1c(C)cccc1C)Cc1ccccc1`, the call was inactive.
As to `COC(=O)c1cccnc1`, the call was inactive.
With `O=C1c2ccccc2S(=O)(=O)N1CCCCN1CCN(c2ncccn2)CC1`, the compound was called inactive.
The same measure, in the same setting: for `Cc1c(I)c(=O)n(-c2ccccc2)n1C` the value was “inactive”.
`Cn1c(=O)c2c(ncn2CCO)n(C)c1=O`: the compound was classed as inactive.
Same read-out and setting: then `CCCCOC(=O)c1ccc(N)cc1`, with “inactive”; and `COC(=O)N/N=C/c1c[n+]([O-])c2ccccc2[n+]1[O-]`, with “inactive”.
With `O=C(OOC(=O)c1ccccc1)c1ccccc1`, the compound was called inactive.
As for `C[C@@H]1O[C@@H](OC[C@H]2O[C@@H](Oc3c(-c4ccc(O)c(O)c4)oc4cc(O)cc(O)c4c3=O)[C@H](O)[C@@H](O)[C@@H]2O)[C@H](O)[C@H](O)[C@H]1O`, the outcome was inactive.
Same read-out and setting: for `CN1C(=O)CC(c2ccccc2)C1=O` (stereo unspecified) the value was “inactive”; for `C[N+](C)(C)CC(O)CC(=O)[O-]` (stereo unspecified), “inactive”; for `CCN(CC)C(=O)c1cccc(C)c1`, “inactive”.
In the case of `CCCC(O)C(CC)CO` (stereo unspecified), the compound was classed as inactive.

A short description of the next assay: qHTS of pediatric cancer cell lines to identify multiple opportunities for drug repurposing: Primary screen for Rh30 cells (AID 1347107). Further: nearly all actives have a fitted effect of over 75% in size. The conditions noted are these: Rh30 rhabdomyosarcoma viability, CellTiter-Glo luminescence, 48 h; series mostly up to 46 µM. In outline:
as §1
Take `Cc1cc(-n2nc3ccc(Cl)cc3n2)c(O)c(C(C)(C)C)c1`: the result was inactive.
As for `CCS(=O)(=O)CCn1c([N+](=O)[O-])cnc1C`, the result was inactive.
`CCCCCCCCCCC(CO)CCCCCCCC` (stereo unspecified): the compound was classed as inactive.
As to `O=C(O)C(S)C(S)C(=O)O` (stereo unspecified), the compound was called inactive.
On the same count and under the same terms, then `C=CCNC(N)=S`, with “inactive”; and `CCN(CC)S(=O)(=O)c1ccc(C(=O)O)cc1`, with “inactive”.
Turning to `COc1ccc(-c2cc(=O)c3c(O)cc(O[C@@H]4O[C@H](CO[C@@H]5O[C@@H](C)[C@H](O)[C@@H](O)[C@H]5O)[C@@H](O)[C@H](O)[C@H]4O)cc3o2)cc1O`, the call was inactive.
Take `Cc1cc(O)cc(C)c1Cl`: the outcome was inactive.
Still for that read-out and setting: then `CC(C)(C)C(=O)OCOC(=O)[C@@H]1N2C(=O)[C@@H](NC(=O)[C@H](N)c3ccccc3)[C@H]2SC1(C)C`, with “inactive”.
As for `CC(CN(C)C)C(C)(O)Cc1ccc(Cl)cc1` (stereo unspecified), the outcome was inactive.
For `O=C(NCN1CCOCC1)c1cnccn1`, the outcome was inactive.
Same read-out and setting: then `O=C(NCCCN1CCOCC1)c1ccc(Cl)cc1`, with “inactive”; and `C/C=C/C(=O)N(CC)c1ccccc1C`, with “inactive”.
Same read-out and setting: then `NC(=O)CCCCC1CCSS1` (stereo unspecified), with “inactive”; and `C[C@@H](N)C(=O)O`, with “inactive”.
For `CC1CC(OC(=O)c2ccccc2O)CC(C)(C)C1` (stereo unspecified), the compound was classed as inactive.
As to `NS(=O)(=O)c1cc(-c2nn[nH]n2)c(NCc2cccs2)cc1Cl`, the compound was classed as inactive.
Still for that read-out and setting: for `COc1ccccc1Oc1c(NS(=O)(=O)c2ccc(C(C)(C)C)cc2)nc(-c2ncccn2)nc1OCCO` the value was “inactive”.
On the same count and under the same terms, then `CCCNC(C)C(=O)Nc1c(C)csc1C(=O)OC` (stereo unspecified), with “inactive”; and `NCc1ccc(S(N)(=O)=O)cc1`, with “inactive”.
Same read-out and setting: for `Cc1c(N(C)C)c(=O)n(-c2ccccc2)n1C` the value was “inactive”; for `CN(C/C=C/C#CC(C)(C)C)Cc1cccc2ccccc12`, “inactive”.
On to `CC(=O)[C@@]1(O)CC[C@H]2[C@@H]3C[C@H](C)C4=CC(=O)C=C[C@]4(C)[C@@]3(F)[C@@H](O)C[C@@]21C`, for which the compound was called inactive.
In the case of `NC(=O)NS(=O)(=O)c1ccc(N)cc1`, the compound was classed as inactive.
Take `CCOC(=O)[C@H](CCc1ccccc1)N[C@@H](C)C(=O)N1Cc2cc(OC)c(OC)cc2C[C@H]1C(=O)O`: the outcome was inactive.
Same read-out and setting: for `CC[N+](CC)(CC(=O)Nc1c(C)cccc1C)Cc1ccccc1` the value was “inactive”; for `COC(=O)c1cccnc1`, “inactive”; for `O=C1c2ccccc2S(=O)(=O)N1CCCCN1CCN(c2ncccn2)CC1`, “inactive”.
With `Cc1c(I)c(=O)n(-c2ccccc2)n1C`, the compound was classed as inactive.
On to `Cn1c(=O)c2c(ncn2CCO)n(C)c1=O`, for which the result was inactive.
As to `CCCCOC(=O)c1ccc(N)cc1`, the outcome was inactive.
Still for that read-out and setting: then `COC(=O)N/N=C/c1c[n+]([O-])c2ccccc2[n+]1[O-]`, with “inactive”; and `O=C(OOC(=O)c1ccccc1)c1ccccc1`, with “inactive”.
On the same count and under the same terms, then `NC(=O)c1ccc([N+](=O)[O-])cc1Cl`, with “inactive”; and `C[C@@H]1O[C@@H](OC[C@H]2O[C@@H](Oc3c(-c4ccc(O)c(O)c4)oc4cc(O)cc(O)c4c3=O)[C@H](O)[C@@H](O)[C@@H]2O)[C@H](O)[C@H](O)[C@H]1O`, with “inactive”; and `CN1C(=O)CC(c2ccccc2)C1=O` (stereo unspecified), with “inactive”.
With `C[N+](C)(C)CC(O)CC(=O)[O-]` (stereo unspecified), the call was inactive.
Take `CCN(CC)C(=O)c1cccc(C)c1`: the compound was called inactive.
Still for that read-out and setting: for `CCCC(O)C(CC)CO` (stereo unspecified) the value was “inactive”.
